Among all 360,000 compounds or so, about 350 (0.097%) were called active. Rule as the data show it: active = inhibition above about 16% (passing the limit was not always enough); inconclusive = no clear call, values can overlap the other calls; inactive = below that. Only a selection was taken, and actives are over-represented in it overall.
Each compound was assayed on UDP-N-acetylbacillosamine N-acetyltransferase PglD (Campylobacter jejuni) (assay: C. jejuni PglD acetyltransferase inhibitors, primary screen, biochemical, DTNB colorimetric, single point (AID 602405)). Conditions: purified PglD enzyme, DTNB colorimetric CoA detection; at 12.5 µM; active compounds read high.

inhibition, inactive:
C[C@@H]1CN([C@@H](C)CO)C(=O)c2cc(NC(=O)CCCN(C)C)ccc2O[C@@H](C)CCCCO[C@H]1CN(C)Cc1ccc2c(c1)OCO2 -1.38%, CNC(=O)C[C@H]1CC[C@H]2[C@H](COc3ccc(NC(=O)Nc4cccc(C)c4)cc3C(=O)N2C)O1 -0.336%, CCC(=O)Nc1ccc2c(c1)C(=O)N(C)C[C@@H](OC)[C@@H](C)CN(Cc1ccccc1F)[C@H](C)CO2 2.28%, CC(C)CCNC(=O)c1[nH]c(C(F)(F)F)nc1-c1ccccc1 -5.32%, Cc1ccc(S(=O)(=O)N(C)C[C@H]2Oc3c(NC(=O)c4ccc(-c5nccs5)cc4)cccc3C(=O)N([C@H](C)CO)C[C@H]2C)cc1 -3.77%, CN(C)/C=C1\C=C(c2ccccc2)OC1=O -0.491%, O=C1c2ccccc2S(=O)(=O)N1Cc1c(F)cccc1Cl -4.6%, CCN(CC(=O)Nc1ccc(C)c(S(=O)(=O)N(C)C)c1)Cc1ccccc1 -3.38%, C[C@@H]1CN([C@@H](C)CO)C(=O)Cc2cc(NS(=O)(=O)c3ccc(Cl)cc3)ccc2O[C@H]1CN(C)Cc1ccc(C(F)(F)F)cc1 3.04%, CC(=O)N1C[C@@H]2[C@H](c3ccccc31)[C@H](CO)N2Cc1ccc(Cl)cc1 2.15%, Cc1ccccc1-c1ccc2c(c1)O[C@H](CN(C)C)[C@H](C)CN([C@@H](C)CO)S2(=O)=O 4.9%, C[C@@H]1CN([C@@H](C)CO)C(=O)c2cc(NC(=O)Cc3ccccc3)ccc2O[C@@H](C)CCCCO[C@H]1CN(C)C(=O)Nc1cccc2ccccc12 -0.256%, CCOc1ccc(NC(=O)CCNC(=O)c2ccc(Br)cc2)cc1 1.93%, C[C@@H]1CN([C@H](C)CO)S(=O)(=O)c2ccc(C#CCN(C)C)cc2O[C@@H]1CN(C)C(=O)C1CCCCC1 -0.634%, C[C@H]1CN([C@@H](C)CO)C(=O)c2cccc(NC(=O)Nc3cccc4ccccc34)c2O[C@@H]1CN(C)C(=O)NC1CCCCC1 0.764%, CC=Cc1ccc2n(c1=O)C[C@@H]1[C@@H](CO)[C@H](C(=O)NCc3cccc(OC)c3)N[C@H]21 (mixture of isomers) 0.651%, C[C@H]1CN([C@@H](C)CO)C(=O)c2cccc(NC(=O)C3CCOCC3)c2O[C@H]1CN(C)S(C)(=O)=O -0.415%, Cc1noc(C)c1S(=O)(=O)N(C)C[C@@H]1Oc2ccc(NC(=O)C3CC3)cc2CC(=O)N([C@@H](C)CO)C[C@@H]1C -3.27%, C=CCOC(=O)C1=C(C)NC(C)=C(C(=O)OCC=C)C1c1cccs1 -1.12%, COCCNC(=O)C[C@H]1CC[C@@H]2[C@H](COc3ccc(NC(=O)Nc4cccc(F)c4)cc3C(=O)N2C)O1 0.139%, C/C=C/c1ccc2c(c1)O[C@@H](CN(C)C(=O)C1CCOCC1)[C@H](C)CN([C@H](C)CO)S2(=O)=O -2.4%, COc1ccc(CNC(=O)C[C@H]2CC[C@@H]3[C@H](COc4ccc(NC(=O)C5CC5)cc4C(=O)N3C)O2)cc1 -0.548%, C[C@H](CO)N1C[C@H](C)[C@H](CN(C)S(=O)(=O)c2cn(C)cn2)OCCCC[C@H](C)Oc2ccc(N(C)C)cc2C1=O -2.91%, O=C(C[C@H]1C=C[C@H](NC(=O)Nc2cc(F)ccc2F)[C@H](CO)O1)Nc1ccccc1 -2.58%, C[C@H]1CN([C@@H](C)CO)C(=O)c2cc(N(C)C)ccc2O[C@@H]1CN(C)S(=O)(=O)c1ccc(Cl)cc1 14.8%, Cc1ccc(C(=O)N/C(=C/c2cccnc2)C(=O)O)cc1 -2.85%, OC[C@H]1[C@@H](c2ccc(/C=C/c3ccccc3)cc2)[C@H]2CN(Cc3cccnc3)CCCCN21 -0.638%, CO[C@@H]1CN(C)C(=O)c2cc(NC(=O)NC3CCCCC3)ccc2OC[C@H](C)N(CC2CCOCC2)C[C@H]1C -1.39%, C[C@@H]1CN([C@@H](C)CO)C(=O)c2cc(N(C)C)ccc2O[C@@H](C)CCCCO[C@H]1CN(C)C(=O)CCCN(C)C 2.35%, CO[C@@H]1CN(C)C(=O)c2ccc(NC(=O)C3CCCCC3)cc2OC[C@@H](C)N(Cc2nccs2)C[C@@H]1C 1.22%, COC(=O)C[C@@H]1CC[C@H]2[C@@H](COC[C@H](O)CN2C(=O)Nc2ccccc2OC)O1 -0.947%, O=C(C[C@@H]1CC[C@@H]2[C@H](COC[C@H](O)CN2Cc2cccc(F)c2)O1)NCc1ccncc1 -0.388%, COc1cccc(S(=O)(=O)N2CCCCN3[C@H](CO)[C@H](c4ccc(-c5ccncc5)cc4)[C@H]3C2)c1 2.87%, C[C@@H]1CN([C@@H](C)CO)C(=O)c2cc(C3=CCCCC3)cnc2O[C@H]1CN(C)CC1CCOCC1 4.78%, Cc1ccc(CN(CC(=O)NCC2CCCO2)S(=O)(=O)c2ccc(C)cc2)cc1 (stereo not given) -1.95%, CN(C)CC#Cc1ccc([C@H]2[C@H](CO)N3CCCCN(CC4CC4)C[C@@H]23)cc1 0.034%, C[C@@H]1CN([C@@H](C)CO)C(=O)c2cccc(NS(=O)(=O)c3ccc(Cl)cc3)c2O[C@@H]1CN(C)C(=O)Nc1ccccc1 0.684%, C[C@@H]1CCCCO[C@H](CN(C)C(=O)C2CCCCC2)[C@@H](C)CN([C@@H](C)CO)C(=O)c2cc(NC(=O)Nc3ccccc3)ccc2O1 -3.55%, CCCN1C[C@H](C)[C@@H](OC)CN(C)C(=O)c2ccc(NC(=O)C3CCOCC3)cc2OC[C@H]1C 0.0955%, CCCC#Cc1cnc2c(c1)C(=O)N([C@H](C)CO)C[C@H](C)[C@H](CN(C)C(=O)Cc1ccncc1)O2 0.18%

Source: PubChem BioAssay AID602405 (Broad Institute, 2012)
